Data published in PubChem BioAssay AID624256 (NMMLSC, 2012).
Among all 360,000 compounds or so, about 3,700 (1%) were called active. Another 2% or so got no clear call; they are omitted.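 Rule for the calls: active = normalized GFP-positive differentiation at or above the plate's own cutoff, the solvent-only control mean plus 3 SD; inconclusive = no clear call, values can overlap the other calls; inactive = the rest.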 The sample as a whole holds a higher share of actives than the screen did.

Experiment: HoxA9-arrested leukemia cell differentiation promoters – flow cytometry, MLPCN library, primary screen (AID 624256);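 for GFP+ MAC1+ double positive: cells exposed to compound for four days before flow analysis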;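 for normalized GFP-positive differentiation: cells exposed to compound for four days before flow analysis; 0% = DMSO wells and 100% = fulvestrant positive control at 5 µM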
Details: ER-HoxA9 myeloid progenitors, lysozyme-GFP differentiation, at 10 µM; GFP+ MAC1+ double positive: measured here: differentiation confirmed by MAC1 staining, stronger effect = higher value; normalized GFP-positive differentiation: stronger effect = higher value

Structure (SMILES)	GFP+ MAC1+ double positive [%]	normalized GFP-positive differentiation	outcome
CN1CCC[C@@H]1CCO[C@](C)(c1ccccc1)c1ccc(Cl)cc1	3.2		inactive
CCOC(=O)[C@]12Cc3cc(OC)ccc3[C@H]1N(C(C)C)C(=O)c1ccccc12	1.5		inactive
CC1C2Cn3c(nc4ccccc43)C1N(C)O2 (stereo not given)	1.5		inactive
CC(=NCC1CCCO1)c1c(O)n(-c2ccccc2)c(=O)[nH]c1=O (stereo not given)	0.9		inactive
OCC#CC[N+]1(CC#Cc2ccccc2)CCCC1	1.2	7.55% (active)	
COc1ccc(N=Cc2c(O)n(C)c(=O)[nH]c2=O)cc1	0.4		inactive
C[C@H]1CN([C@@H](C)CO)C(=O)CCCn2nncc2CO[C@H]1CN(C)C(=O)Oc1ccccc1	0.8		inactive
c1ccc2sc(C3CCCNC3)nc2c1 (stereo not given)	1.2		inactive
CNC(=O)O/N=C(\N)Cc1csc2ccc(Cl)cc12	0.2		inactive
COC(=O)C1=C(c2cc3ccccc3s2)C[C@@H]2CC[C@H]1N2C(=O)NCCO	4.1		inactive
CC1CC=CCC12C(=O)NC(=S)NC2=O (stereo not given)	11.7	312% (active)	
Cc1ccccc1NC(=O)COC(=O)c1cc(C)n(C2CC2)c1C	1.3		inactive
CC(C)Nc1nc(Cl)nc(NC(C)C)n1	0.1		inactive
O=C1NC(=O)N(CCc2ccc(F)cc2)C(=O)/C1=C/C=C/c1ccccc1	0.9	70.4% (active)	
c1ccc(CC2CCCCN2)cc1 (stereo not given)	0.1		inactive
